PubChem BioAssay (NCATS)
Results filed as inconclusive are left out. Entries that show only a call come without a potency. Activity calls are given as the source filed them. The call rests on the fitted dose curve.

Target: Nucleoprotein (Lymphocytic choriomeningitis virus (strain Armstrong)) (UniProt P09992)
Experiment: qHTS for Inhibitors of the Functional Ribonucleoprotein Complex (vRNP) of Lymphocytic Choriomeningitis Arenaviruses (LCMV): LCMV Primary Screen - GLuc reporter signal (AID 1347086); further: nearly all actives have a fitted effect of over 70% in size
Details: LCMV minigenome vRNP cell assay, Gaussia luciferase reporter; series mostly up to 57.5 µM
Potency means the concentration at half of the fitted maximal effect.

Chain of Nucleoprotein (Lymphocytic choriomeningitis virus (strain Armstrong)) (P09992 whole entry, looked up): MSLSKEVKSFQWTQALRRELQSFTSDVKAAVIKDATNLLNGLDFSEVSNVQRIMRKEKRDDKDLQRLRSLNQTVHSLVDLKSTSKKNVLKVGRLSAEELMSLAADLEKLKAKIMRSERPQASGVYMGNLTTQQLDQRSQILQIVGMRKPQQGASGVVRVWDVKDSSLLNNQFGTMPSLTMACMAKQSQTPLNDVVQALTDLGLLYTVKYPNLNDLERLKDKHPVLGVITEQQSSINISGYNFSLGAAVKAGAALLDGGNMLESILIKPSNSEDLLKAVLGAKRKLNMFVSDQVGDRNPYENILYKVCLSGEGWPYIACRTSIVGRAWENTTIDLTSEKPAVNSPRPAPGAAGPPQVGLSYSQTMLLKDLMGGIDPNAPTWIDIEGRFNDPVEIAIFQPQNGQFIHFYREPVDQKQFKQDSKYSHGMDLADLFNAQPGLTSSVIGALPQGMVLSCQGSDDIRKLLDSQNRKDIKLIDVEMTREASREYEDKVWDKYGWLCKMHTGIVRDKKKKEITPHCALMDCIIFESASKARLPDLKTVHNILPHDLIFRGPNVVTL

Row | Compound | Potency
1 | C#C[C@]1(O)CC[C@H]2[C@@H]3CCc4cc(OC)ccc4[C@H]3CC[C@@]21C | inactive
2 | Cc1c(Cn2ccnc2)c2ccccc2n1CCC(=O)O | inactive
3 | CN1C[C@H](C(=O)N[C@]2(C)O[C@@]3(O)[C@@H]4CCCN4C(=O)[C@H](Cc4ccccc4)N3C2=O)C[C@@H]2c3cccc4[nH]cc(c34)C[C@H]21 | inactive
4 | CCCN(CCC)C(=O)C(CCC(=O)O)NC(=O)c1ccccc1 (centres undefined) | inactive
5 | Cc1cc2c(OCC(CNC(C)(C)C)OC(=O)c3ccccc3)cccc2[nH]1 (centres undefined) | inactive
6 | COc1ccc2cc1Oc1ccc(cc1)C[C@H]1c3c(cc4c(c3Oc3cc5c(cc3OC)CCN(C)[C@@H]5C2)OCO4)CCN1C | inactive
7 | CC(=O)Oc1ccc(C(c2ccc(OC(C)=O)cc2)c2ccccn2)cc1 | inactive
8 | CC(=O)OCC(=O)Nc1cc(C#N)cc(NC(=O)COC(C)=O)c1Cl | inactive
9 | O=C1c2ccccc2C(=O)C1c1ccc(Br)cc1 | inactive
10 | Oc1c(Cl)cc(Cl)c2cccnc12 | inactive
11 | COC(=O)C1=C(C)NC(COC(N)=O)=C(C(=O)OC(C)C)C1c1cccc(Cl)c1Cl (centres undefined) | inactive
12 | COc1ccc(-n2nc(CCC(=O)N(C)O)cc2-c2ccc(Cl)cc2)cc1 | inactive
13 | CCCCN(CCN(CCCC)C(=O)N1CCOCC1)C(=O)N1CCOCC1 | inactive
14 | NS(=O)(=O)c1cc2c(cc1Cl)NCNS2(=O)=O | inactive
15 | Cc1sccc1Br | inactive
16 | O=Cc1ccccc1C=O | inactive
17 | C=CC[N+]1([C@H]2C[C@H]3[C@@H]4CC[C@H]5C[C@H](OC(C)=O)[C@@H](N6CCCCC6)C[C@]5(C)[C@H]4CC[C@]3(C)[C@H]2OC(=O)CC)CCCCC1 | inactive
18 | O=C(CCCCCCCCC#CI)Oc1ccccc1 | inactive
19 | CN1CCCN=C1COC(=O)C(O)(c1ccccc1)C1CCCCC1 (centres undefined) | inactive
20 | CN(C)[C@@H](CCOc1cccc2ccccc12)c1ccccc1 | inactive

Row | Compound | Potency
21 | CCC(=O)O[C@]1(C(=O)SCF)[C@H](C)C[C@H]2[C@@H]3C[C@H](F)C4=CC(=O)C=C[C@]4(C)[C@@]3(F)[C@@H](O)C[C@@]21C | 17.2 µM (active)
22 | COc1ccc(-c2cc(C(F)F)nn2-c2ccc(S(N)(=O)=O)cc2)cc1F | inactive
23 | O=S1(=O)c2cccc3cccc(c23)N1CCCN1CCN(c2ccc(F)cc2)CC1 | inactive
24 | O=C1CC2(CCCC2)CC(=O)N1CCCCN1CCN(c2ncccn2)CC1 | inactive
25 | CC1=C(C)C(=O)C(CCCCC#CCCCC#CCO)=C(C)C1=O | inactive
26 | CC1CCc2cc(F)cc3c(=O)c(C(=O)O)cn1c23 (centres undefined) | inactive
27 | OCC(O)CN1CCN(c2ccccc2)CC1 (centres undefined) | inactive
28 | CNC(=O)CN(CCN(CCN(CC(=O)[O-])CC(=O)NC)CC(=O)[O-])CC(=O)[O-].O.[Gd+3] | inactive
29 | O=c1[nH]c2ccccc2c(=O)n1CCCl | inactive
30 | COC(=O)C1=C(C)NC(C)=C(C(=O)O[C@@H]2CCCN(Cc3ccccc3)C2)[C@@H]1c1cccc([N+](=O)[O-])c1 | inactive
31 | COc1ccc(CN(CCN(C)C)c2ccccn2)cc1 | inactive
32 | O=C(Nc1ccc([N+](=O)[O-])cc1)Nc1ccc([N+](=O)[O-])cc1 | inactive
33 | OCC(CO)N[C@H]1C[C@](O)(CO)[C@@H](O)[C@H](O)[C@H]1O | inactive
34 | CN(C)CCN(Cc1ccccc1)c1ccccn1 | inactive
35 | Oc1c(I)cc(Cl)c2cccnc12 | inactive
36 | CCN1CCN(c2cc(-c3ccc(F)cc3)c3c(n2)CCCCCC3)CC1 | inactive
37 | NS(=O)(=O)c1cc2c(cc1Cl)NC(CSCc1ccccc1)=NS2(=O)=O | inactive
38 | Cc1cc(O)c(C)c(C)c1O | inactive
39 | CC(C)CCCC(C)N (centres undefined) | inactive
